Measured values taken from the supplement of paper PMC12532568.
Structures can show the parent of a compound that is named as a salt.

system: Danio rerio larvae Tg(actc1b:ZsGreen-LC3), 3 dpf; test: LC3 puncta relative area vs vehicle, without NH4Cl (log2 fold change); higher = more autophagosomes; conditions: 10 µM; treatment time 16 h; NH4Cl: none
Protocol: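 Transgenic Tg(actc1b:ZsGreen-map1lc3) zebrafish larvae (2 dpf) were treated for 16 h with Tocris library compounds at 10 µM (n = 12 larvae per compound). Skeletal-muscle LC3 puncta area relative to body area was measured by high-content confocal imaging before and after 4 h of 100 mM NH4Cl (autophagic flux), normalised to vehicle (DMSO), and reported as log2 fold change.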

Row | Compound | LC3 puncta (log2)
1 | O=C(Cc1ccc(Cl)c(Cl)c1)N1CCCCC1CN1CCCC1 (configuration not stated) | 0.372
2 | CN(C(=O)Cc1ccc(Cl)c(Cl)c1)[C@H](CN1CCCC1)c1ccccc1 [ICI 199,441 hydrochloride] | 0.0954
3 | CCCN(CCC)C1CCc2cccc(O)c2C1 (configuration not stated) [8-Hydroxy-DPAT hydrobromide] | 0.14
4 | CCCN(CCC)C1CCc2ccc(O)cc2C1 (configuration not stated) [7-Hydroxy-DPAT hydrobromide] | -0.0217
5 | c1ccc2c(c1)[I+]c1ccccc1-2 [Diphenyleneiodonium chloride] | 0.217
6 | CO[C@]12C[C@@H](COC(=O)c3cncc(Br)c3)CN(C)[C@@H]1Cc1cn(C)c3cccc2c13 [Nicergoline] | 0.51
7 | N=C(NCc1ccc(Cl)cc1)SCCCc1c[nH]cn1 [Clobenpropit dihydrobromide] | 0.454
8 | N=C(N)NN [Aminoguanidine hydrochloride] | 0.471
9 | c1ccc(C2CNCc3ccccc32)cc1 (configuration not stated) [4-Phenyl-1,2,3,4-tetrahydroisoquinoline hydrochloride] | 0.365
10 | CC(=O)NCCc1c[nH]c2ccccc12 [N-Acetyltryptamine] | -0.161
11 | Cc1onc(O)c1CC(N)C(=O)O (racemic) | -0.391
12 | CC[N+](CC)(CCCNC1=CC(=O)C(NCCC[N+](CC)(CC)Cc2ccccc2)=CC1=O)Cc1ccccc1 [Benzoquinonium dibromide] | -0.144
13 | N[C@@]1(C(=O)O)CC[C@@H](C(=O)O)C1 | 0.259
14 | S=C(NC1CCCCC1)N1CCC(c2cnc[nH]2)CC1 [Thioperamide] | 0.0474
15 | COc1ccc(C(=O)N2CCCC2=O)cc1 [Aniracetam] | 0.228
16 | CN(C(=O)Cc1ccccc1)C(CN1CCCC1)c1ccccc1 (configuration not stated) [N-MPPP Hydrochloride] | 0.385
17 | Cc1onc(O)c1C[C@H](N)C(=O)O | 0.235
18 | CC(C(=O)OC1CC2CCC(C1)N2C)c1ccc(Br)cc1 (configuration not stated) [PG-9 maleate] | 0.116
19 | N[C@@H](Cn1oc(=O)[nH]c1=O)C(=O)O [L-Quisqualic acid] | 0.387
20 | NC(C(=O)O)c1nn[nH]n1 (racemic) [(RS)-(Tetrazol-5-yl)glycine] | 0.24
21 | O=C(CCCN1CCC2(CC1)C(=O)N(Cc1cccc(F)c1)CN2c1ccccc1)c1ccc(F)cc1 [3'-Fluorobenzylspiperone maleate] | 0.503
22 | CCC(Oc1ccc(Cl)cc1)C(=O)OC1C[C@H]2CC[C@@H](C1)N2C (some centres not stated) [SM-21 maleate] | 0.226
23 | COc1ccc(CNC(=O)/C=C/c2ccc3[nH]cc(CCN(C)C)c3c2)cc1 | -0.124
24 | NCCc1c[nH]c2ccc(C(N)=O)cc12 [5-Carboxamidotryptamine maleate] | 0.0843
25 | O=C(O)Cc1cccnc1C(=O)O [Homoquinolinic acid] | -0.131
26 | Cc1[nH]c2ccc(O)cc2c1CCN [2-Methyl-5-hydroxytryptamine hydrochloride] | -0.132
27 | c1ccc2sc(C3(N4CCCCC4)CCCCC3)cc2c1 [BTCP maleate] | 0.288
